GPR151 activ = activators of human GPR151, primary screen, cell-based, PathHunter beta-arrestin, luminescence; activation, % at 11.2 µM; hit rate 1% among 650,000; AID 1508602, 2020; G-protein coupled receptor 151 (Homo sapiens), Q8TDV0; PathHunter beta-arrestin GPR151 cells; in the data active = activation above about 4.9%
FBW7 activator = FBW7 E3 ligase activators, primary screen, biochemical, AlphaScreen, human; F-box/WD repeat-containing protein 7 (Homo sapiens), Q969H0; AlphaScreen FBW7–phospho-cyclin E peptide binding, activator screen; normalized activity (activation), % at 26.1 µM; hit rate 0.13% among 650,000; in the data active = normalized activity above about 1.9%;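 also: purified mutant Fbw7 with reduced substrate affinity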
Target sequence (Q969H0 whole entry, looked up): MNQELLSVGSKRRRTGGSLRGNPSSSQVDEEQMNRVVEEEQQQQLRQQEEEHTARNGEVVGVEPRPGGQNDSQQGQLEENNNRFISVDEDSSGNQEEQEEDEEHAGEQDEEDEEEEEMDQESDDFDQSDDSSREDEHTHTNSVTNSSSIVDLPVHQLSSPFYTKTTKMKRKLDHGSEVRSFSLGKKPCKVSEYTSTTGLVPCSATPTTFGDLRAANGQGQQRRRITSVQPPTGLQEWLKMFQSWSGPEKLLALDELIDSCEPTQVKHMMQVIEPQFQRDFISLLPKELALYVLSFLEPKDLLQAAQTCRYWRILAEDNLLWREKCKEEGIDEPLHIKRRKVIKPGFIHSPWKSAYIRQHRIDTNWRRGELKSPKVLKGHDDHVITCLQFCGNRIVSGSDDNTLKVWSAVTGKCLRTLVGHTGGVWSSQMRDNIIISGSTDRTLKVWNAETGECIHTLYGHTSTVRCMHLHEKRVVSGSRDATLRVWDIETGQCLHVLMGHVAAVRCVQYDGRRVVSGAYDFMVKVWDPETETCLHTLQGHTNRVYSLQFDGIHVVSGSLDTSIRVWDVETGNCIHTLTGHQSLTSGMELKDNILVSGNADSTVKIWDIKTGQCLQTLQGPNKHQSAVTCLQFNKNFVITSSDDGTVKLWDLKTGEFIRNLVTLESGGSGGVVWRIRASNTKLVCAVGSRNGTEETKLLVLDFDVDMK
TEAD-YAP inh = TEAD-YAP interaction inhibition, primary screen, TEAD-YAP interaction inhibitor project, luminescence, HEK-TIYL cells. inhibition, % at 9.12 µM. hit rate 1.4% among 640,000. AID 1259422, 2018. TEAD-Gal4/YAP UAS-luciferase luminescence; in the data active = inhibition above about 32%
MITF primary = MITF inhibitors, primary screen, biochemical, AlphaScreen, human; Microphthalmia-associated transcription factor (Homo sapiens), O75030; AlphaScreen MITF homodimerization, bead proximity signal; inhibition, % at 2.6 µM; hit rate 0.91% among 650,000; in the data active = inhibition above about 50%
GPR151 conf act = GPR151 activators, triplicate retest, confirmation, cell-based, PathHunter beta-arrestin, luminescence; AID 1508609, 2020; GPR151 PathHunter beta-arrestin cells, 90 min; % of EA-reagent control over plate median; activation, % at 11.2 µM; shares compounds with GPR151 activ; 6,700 tested, under 10 active;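 active = mean percent activation across replicates above the confirmation screen cutoff of 4.91%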
GPR119 counter = GPR119 activators in beta-arrestin cells, counter-screen for GPR151 activator project, cell-based, PathHunter beta-arrestin, luminescence, triplicate. shares compounds with GPR151 activ. AID 1508611, 2020. hit rate 0.3% among 6,700. activation, % at 11.2 µM. 90 min; 0 = compound-well median, 100 = enzyme-acceptor control;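 active = mean percent activation in the counterscreen above 29.09%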;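 also: counterscreen on off-target GPR119 to flag nonselective hits from the GPR151 activator screen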
Each line names hits and unclear results; the compound was inactive in the other large screens (follow-up assays come after a bar, where shown); ! = a repeat was not active. An excerpt weighted towards active compounds, which were near 3.4% of everything screened.

Cc1cc(N/N=C/c2cccc([N+](=O)[O-])c2)nc(-c2ccccc2O)n1	none
O=C(Nc1ccc2c(c1)OCO2)c1ccnc(NCCN2CCOCC2)c1	GPR151 activ 7.1 | GPR151 conf act inactive | GPR119 counter inactive
CCOC(=O)c1ccccc1NC(=O)CN(c1ccc(F)c(Cl)c1)S(C)(=O)=O	GPR151 activ 5.2 | GPR151 conf act inactive | GPR119 counter inactive
O=[N+]([O-])c1cccc(Cl)c1N1CCN(S(=O)(=O)c2cccc3nsnc23)CC1	none
O=C(c1ccccc1I)N1CCCc2ccccc21	none
CCOC(=O)C1=C(c2ccccc2)N=c2s/c(=C\c3cc(C)n(-c4ccc(C(=O)O)cc4)c3C)c(=O)n2C1c1ccc(F)cc1 (stereo unspecified)	none
O=C(COc1ccccc1C(=O)Nc1ccccc1)Nc1ccc2c(c1)OCO2	GPR151 activ 7.9 | GPR151 conf act inactive | GPR119 counter inactive
CC(C(O)c1ccc(O)cc1)N1CCC(Cc2ccccc2)CC1 (stereo unspecified)	GPR151 activ 10.4! | GPR151 conf act inactive | GPR119 counter inactive
NC(=O)c1ccc(-c2nc(N)c3ncn(C4CCCCC4)c3n2)cc1	none
O=C(O)C1CSC(c2ccsc2)N1 (stereo unspecified)	GPR151 activ 5.3 | GPR151 conf act inactive | GPR119 counter inactive
CN(C)C(=O)CN1CCN(c2nc3nonc3nc2N2CCCCCC2)CC1	GPR151 activ 4.9 | GPR151 conf act inactive | GPR119 counter inactive
C=CCn1c(SCC(=O)Nc2ccccc2F)nc2sc3c(c2c1=O)CCC(C)C3 (stereo unspecified)	GPR151 activ 8.7 | GPR151 conf act inactive | GPR119 counter inactive
CCOC(=O)C(C#N)C(=O)c1ccc(F)c(F)c1 (stereo unspecified)	none
COc1ccc(Br)cc1C(=O)Nc1cc(Cl)ccc1C(=O)O	GPR151 activ 8.4 | GPR151 conf act inactive | GPR119 counter inactive
CC12Oc3ccc(Cl)cc3C(NC(=S)N1c1ccc(Br)cc1)C2C(=O)Nc1ccc(Cl)cc1 (stereo unspecified)	none
Cc1cccc(C2N(Cc3ccccc3)CCCN2Cc2ccccc2)n1	GPR151 activ 5.4 | GPR151 conf act inactive | GPR119 counter inactive
NC(=O)c1c(NC(=O)c2cc3ccccc3oc2=O)sc2c1CCCCCC2	GPR151 activ 28.4 | GPR151 conf act inactive | GPR119 counter inactive
CC(C)c1nc2ccccc2c2nnc(SCC(=O)N3CCCC3)n12	none
Cc1ccc(C2=N/C(=C/c3cc(Br)cs3)C(=O)O2)cc1[N+](=O)[O-]	GPR151 activ 5.1 | GPR151 conf act inactive | GPR119 counter inactive
O=C(c1ccccc1NS(=O)(=O)c1ccc(Br)s1)N1CCCC1	GPR151 activ 5.0 | GPR151 conf act inactive | GPR119 counter inactive
CCn1c(C=Nc2ccccc2)nc2ccccc21	none
Cc1cc(NC2CCN(Cc3ccccc3)CC2)nc(-c2cccs2)n1	none
CC(C)C(=O)NCCc1nnc2n1CCN(Cc1cc3ccccc3o1)CC2	none
CC(=O)c1ccc(NC(=O)CN2CCCc3ccccc32)cc1	none
O=C(c1csc(-c2cc3ccccc3[nH]2)n1)N1CCOCC1	none
Cc1cccc(-c2nc(C)cc(NCCc3ccccn3)n2)c1	GPR151 activ 5.8 | GPR151 conf act inactive | GPR119 counter inactive
CCOC(=O)CNC(=O)c1sc2ncnc(N3CCN(c4ccccc4)CC3)c2c1C	none
Cn1c(SCC(=O)Nc2ccc3nc(SCC(=O)c4ccc(Cl)cc4)sc3c2)nnc1-c1ccc(N)cc1	GPR151 activ 5.5, FBW7 activator 29 | GPR151 conf act inactive | GPR119 counter inactive
CCOC(=O)C1CCCN(c2c(N3CCCC3)c(=O)c2=O)C1 (stereo unspecified)	none
COc1cc(Nc2nc(Nc3ccc(C(F)(F)F)cc3)nc3c2ncn3Cc2ccc(C(F)(F)F)cc2)cc(OC)c1OC	none
CCc1cc(N2CCN(C)CC2)n2nc3nc(C)cc(C)c3c2n1	GPR151 activ 7.2 | GPR151 conf act inactive | GPR119 counter inactive
Cc1ccc(CSc2nnc(NC(=O)Cn3cnc4ccccc4c3=O)s2)cc1	GPR151 activ 5.0 | GPR151 conf act inactive | GPR119 counter inactive
Cc1ccn2cc(-c3ccc(NC(=O)c4ccc5c(c4)OCO5)cc3)nc2c1	none
CN(C)CCCNC(=O)C(=O)NC1CCCCC1	none
COC(=O)c1sc(NC(=O)c2ccccc2Cl)c(C#N)c1C	none
COc1cc(/C=C2/C(=N)N3OC(C)=CC3=NC2=O)ccc1OCCOc1cccc(C)c1	none
CNC(=O)c1ccc(OC)c(S(=O)(=O)N2CCC(C)CC2)c1	GPR151 activ 5.4 | GPR151 conf act inactive | GPR119 counter inactive
COc1ccc(CCNc2cc(-c3ccc(N4CCN(C)CC4)cc3)ncn2)cc1	GPR151 activ 6.9 | GPR151 conf act inactive | GPR119 counter inactive
O=C1N(Cc2cccnc2)C[C@@H]2C[C@@H](c3cccn3-c3ncccn3)N3CCC[C@@]123	GPR151 activ 19.7 | GPR151 conf act inactive | GPR119 counter inactive
CCC(Sc1ccc2nnc(-c3cccc(F)c3)n2n1)C(=O)OC (stereo unspecified)	none
Cc1sc2ncnc(Nc3ccc(Cl)cc3)c2c1C	none
CCCNC(=O)c1cccc(N2CCCC(C(=O)N(CC)CC)C2)n1 (stereo unspecified)	none
O=C(Nc1ccc(Cl)c(-c2nc3ccccc3o2)c1)c1ccccc1Br	GPR151 activ 5.9 | GPR151 conf act inactive | GPR119 counter inactive
COc1ccc(C(=O)n2c(=S)nc3cccc(C)n32)cc1	none
COCc1ccc(CN2CCCC(CNS(=O)(=O)c3ccc(OC)cc3)C2)o1 (stereo unspecified)	GPR151 activ 4.9 | GPR151 conf act inactive | GPR119 counter inactive
CC(C)(C)C1CCC(OC(=O)CCC(=O)N2CCCCC2)CC1 (stereo unspecified)	GPR151 activ 10.8 | GPR151 conf act inactive | GPR119 counter inactive
COc1cc(/C=C2\N=C(c3cc(OC)c(OC)c(OC)c3)OC2=O)cc(Br)c1OC(C)=O	GPR151 activ 5.5 | GPR151 conf act inactive | GPR119 counter inactive
N#CCSc1nc2cc(C(=O)N3CCCC3)ccc2c(=O)n1-c1ccccc1	none
CCOc1cc(-c2nc3sc4c(c3c(=O)[nH]2)CCCC4)ccc1OCc1ccccc1F	GPR151 activ 5.5 | GPR151 conf act inactive | GPR119 counter inactive
CCCCCCCCCCCCCCCC(=O)SCCOP(=O)(O)OCC[N+](C)(C)C	GPR151 activ 5.4 (no result: FBW7 activator, TEAD-YAP inh) | GPR151 conf act inactive | GPR119 counter inactive
CCC(=O)N1N=C(c2cccc(NS(=O)(=O)CC)c2)CC1c1ccccc1 (stereo unspecified)	none
O=C(CNC(=O)C1CCCCC1)NNC(=O)c1ccccc1Br	GPR151 activ 5.8 | GPR151 conf act inactive | GPR119 counter inactive

Assay outcomes: PubChem BioAssay, The Scripps Research Institute Molecular Screening Center
